Hits are enriched below; roughly 21% of the tested compounds scored in any of these assays.
CHX counter = counter-screen hit for Shiga toxin inhibitors, cycloheximide. 300,000 tested, 12% active. cell reporter, cycloheximide protein synthesis inhibition counterscreen. AID 2314. max response, %; in the data active = max response mostly above about 13%, no sharp cut-off; inactive = mostly below about 14%; also: read at 38.3 µM for the half of the compounds with a filed dose
Pf growth 96h = P. falciparum growth inhibition at 96 hours | P. falciparum luciferase reporter growth, 96 h | Potency, µM (doses to about 28.7 µM), most hits filed as inhibitors | 320,000 tested, 6.9% active | AID 504834
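Delayed-death screen, second-generation endpoint: infected erythrocytes, 2% hematocrit, 0.05% parasitemia final; 96 hours at 37 C, 5% CO2; luciferase detection reagent; luminescence decrease equals reduced growth.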
Pf growth 48h = inhibits P. falciparum growth in the first generation, 48 h. P. falciparum luciferase growth in erythrocytes, 48 h. Potency, µM (titrated, usually from 28.7 µM), usual class: inhibitors. 310,000 tested, 5.9% active
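Read-out is firefly luciferase luminescence from an integrated reporter in P. falciparum, so falling signal marks reduced parasite growth. Infected erythrocytes were at 2% hematocrit and 0.1% parasitemia (final) in Albumax-supplemented RPMI 1640.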
NS1 function inh = inhibitors of influenza NS1 protein function. Potency, µM (doses to about 46.1 µM). 270,000 tested, 0.4% active; calls by dose curve; also: actives are rising curves; nearly all actives have a fitted effect of over 50% in size
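In this qHTS, NS1 from influenza A is expressed in budding yeast, where it slows growth. Cells are switched from glucose to 2% galactose medium (pH 6.0, -URA), treated with compound, and growth recovery is read at OD600.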
Shiga inhibitor = Shiga toxin inhibition; inhibition, % at 38.7 µM; Vero cells, Shiga toxin protein synthesis inhibition reporter; 290,000 tested, 9.2% active; in the data active = inhibition mostly above about 28%, no sharp cut-off; inactive = mostly below about 43%
Sm TGR block = S. mansoni TGR enzyme inhibition; AID 485364; Potency, µM (titrated, usually from 114 µM), most hits filed as inhibitors; purified TGR, DTNB reduction, TNB absorbance 405 nm; 360,000 tested, 3% active; Q962Y6; also: nearly all actives have a fitted effect of over 60% in size
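TGR 20 nM + NADPH 100 uM (dispensed conc.), cpd preinc 15 min RT; start with NADPH (500 uM addition) then DTNB (15 mM addition). Kinetic TNB absorbance, 405 nm filter. Four-parameter Hill fit across titration.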
Of the large screens only hits and unclear results are named; the others gave an inactive call; ! = a repeat was not active. Unless noted, calls follow the shape of the dose curve; as a rule, active = well fitted curve in the direction sought with a large enough effect; inconclusive = small, poorly fitted or top-dose-only effect, or another doubt; inactive = no such curve, though single readings can be large; an effect the other way counts as inactive or inconclusive.

Cc1ccccc1S(=O)(=O)NC1OC(=O)C(Cl)=C1Cl (configuration not stated)	Sm TGR block 3.2µM
Cc1ccc(NC(=O)c2cccc(NC(=O)/C=C/c3ccco3)c2)cc1C	CHX counter 57, Pf growth 96h inconclusive, Shiga inhibitor 137, Sm TGR block 45µM
COc1ccc(C(=O)C2CCCN(C(=O)c3n[nH]c4c3CCCC4)C2)cc1OC (configuration not stated)	CHX counter 16
O=C(N/N=C/c1ccc[nH]1)c1cccc([N+](=O)[O-])c1	none
CCC(C)NC(=O)c1cn(CC)c2cc(N3CCN(C)CC3)c(F)cc2c1=O (configuration not stated)	Pf growth 48h inconclusive
COc1cccc(-c2cc(C(=O)NC3CC3)c3ccccc3n2)c1	Pf growth 48h inconclusive
COc1cccc(/C=N/Nc2cc(N3CCOCC3)ncn2)c1O	Pf growth 48h 0.93µM
O=C(Sc1ccc(Cl)cc1)c1cccc(Cn2cc(C(F)(F)F)ccc2=O)c1	Sm TGR block 20µM
O=C(NC(=S)N1CCN(C/C=C/c2ccccc2)CC1)c1ccc(F)cc1	Pf growth 96h inconclusive, Pf growth 48h 10µM
CC1=NN(c2cccc(C(=O)O)c2)C(=O)/C1=C\C=C\c1ccco1	CHX counter 86, Shiga inhibitor 126, Sm TGR block inconclusive
NCC(c1ccco1)c1c[nH]c2ccccc12 (configuration not stated)	Pf growth 48h inconclusive
Cc1cc(C)c(S(=O)(=O)c2ccccc2C)c(Oc2ccccc2)n1	none
COCCn1c(-c2ccc(-c3ccc([N+](=O)[O-])cc3Br)o2)nc2c1c(=O)[nH]c(=O)n2CC(C)C	Sm TGR block 45µM (no result: NS1 function inh)
O=C1NN=C(c2ccccc2)CC1c1c[nH]c2ccccc12 (configuration not stated)	CHX counter 24, Pf growth 96h inconclusive (no result: NS1 function inh)
CN(c1ccc(Cl)cc1)S(=O)(=O)c1nnc(NC(=O)c2ccco2)s1	Sm TGR block 20µM!
CCCCc1nc2cc(C(=O)NC3CCOC(C)(C)C3)ccc2o1 (configuration not stated)	Pf growth 96h inconclusive
COc1ccc(NC(=O)CCn2cc(C)c3ccccc32)cc1	CHX counter 48, Shiga inhibitor 56
COc1ccccc1NS(=O)(=O)c1cccs1	Pf growth 96h inconclusive (no result: Pf growth 48h)
CC(C)(C)c1ccc(C(=O)c2cn[nH]c2-c2ccccc2O)cc1	CHX counter 42, Pf growth 96h inconclusive, Shiga inhibitor 58
COc1cn(CC(=O)Nc2ccc(C)cc2)c(CN2CCCCC2)cc1=O	none (no result: CHX counter, Pf growth 96h, Pf growth 48h, NS1 function inh, Shiga inhibitor)
COc1ccc(C(=O)N/N=C(\Cc2ncc[nH]2)c2ccccc2)cc1	Pf growth 96h inconclusive, Pf growth 48h 3.3µM
CCc1ccc(CNC(=O)c2ccc(CS(=O)(=O)Cc3cccc(C)c3)o2)cc1	none (no result: CHX counter, Pf growth 96h, Pf growth 48h, NS1 function inh, Shiga inhibitor)
COc1ccccc1NS(=O)(=O)c1cc(NC(=O)c2ccc3c(c2)OCCO3)ccc1C	Pf growth 96h inconclusive, Pf growth 48h inconclusive
CCOC(=O)c1cccc(NC(=O)c2cc(S(=O)(=O)N3CCCC3)cn2C)c1	none (no result: CHX counter, Pf growth 96h, Pf growth 48h, NS1 function inh, Shiga inhibitor)
CCCNC(=S)Nc1ccc(Nc2ccccc2)cc1	none
CC(=O)Nc1ccc(Oc2cc(N)cc([N+](=O)[O-])c2)cc1	none (no result: NS1 function inh)
CC1(C)CC(=O)C=C(c2ccc(Oc3ccccc3)cc2)C1	Pf growth 96h inconclusive (no result: CHX counter, NS1 function inh, Shiga inhibitor)
CC1=NOC(=O)/C1=C\c1ccc2c(c1)OCO2	none (no result: NS1 function inh)
CCCN1CCN(C(=O)c2cc3c(s2)-c2ccccc2OC3)CC1	CHX counter 26.1, Shiga inhibitor 31.5
c1coc(-c2nnc(-c3ccco3)nn2)c1	CHX counter 47, Pf growth 96h 6.6µM, Pf growth 48h inconclusive, Shiga inhibitor 43, Sm TGR block 4µM
CCn1cc(C(=O)N[C@H](C)c2ccccc2)c(=O)c2cc(F)c(N3CCN(C)CC3)cc21	Pf growth 96h 12µM (no result: Pf growth 48h)
O=C(Nc1cccc(S(=O)(=O)N2CCCCC2)c1)c1ccc2ccccc2n1	CHX counter 25
O=C(c1ccc(Br)cc1)c1cn[nH]c1-c1ccccc1O	none
COc1ccc(-c2cc(=O)c3c(OC)c(OC)c(OC)c(OC)c3o2)cc1OC	Pf growth 96h inconclusive
COC(=O)c1c(N2C(=O)[C@H]3[C@@H](C2=O)[C@]2(C(=O)Nc4c(C)cccc42)N2CCC[C@@H]32)sc(C)c1C	NS1 function inh inconclusive
Cc1noc(C)c1S(=O)(=O)N1CCC(C(=O)N2CCN(C3CCCC3)CC2)CC1	Sm TGR block 31.6µM
O=C(N/N=C/c1ccc[nH]1)c1ccc(O)cc1	CHX counter 27.5, Pf growth 96h 10.4µM, Shiga inhibitor 100.7
Cc1ccc(S(=O)Cc2nc(-c3ccc(C(=O)NC(C)c4ccccc4)cc3)oc2C)cc1 (configuration not stated)	Sm TGR block 14µM (no result: CHX counter, Pf growth 96h, Pf growth 48h, NS1 function inh, Shiga inhibitor)
N/C(=N\OC(=O)c1cccc(Cn2cc(C(F)(F)F)ccc2=O)c1)c1ccccc1	CHX counter 32.1, Pf growth 96h inconclusive, Pf growth 48h inconclusive, Shiga inhibitor 40.8
CC(C)CCN1CCN(C2CCN(c3ccccc3)CC2)CC1CCO (configuration not stated)	none
COc1ccc(SCC(c2ccccc2)N2CCN(CC(C)C)CCC2=O)cc1 (configuration not stated)	none (no result: Pf growth 96h, Pf growth 48h, NS1 function inh, Sm TGR block)
Cc1ccc(S(=O)(=O)N2CCCCC2c2cccnc2)c(C)c1C (configuration not stated)	Pf growth 96h 0.33µM, Pf growth 48h inconclusive
Cc1cc(C(=O)COc2cccc3cccnc23)c(C)n1C	Pf growth 96h 3.29µM, Pf growth 48h 11.7µM
C/C(CC(=O)Nc1ccc(C)c(Cl)c1)=N\NC(=O)Cc1cccs1	CHX counter 17
CC(=O)c1ccc(NC(=O)c2cc3c(=O)oc4ccc(C)cc4c3s2)cc1	none (no result: CHX counter, Pf growth 96h, Pf growth 48h, NS1 function inh, Shiga inhibitor)
CCOC(=O)c1cnc2ccc(OCC)cc2c1NCc1cccnc1	CHX counter 27, Pf growth 96h 6.6µM, Pf growth 48h inconclusive, Shiga inhibitor 42
Cc1cc(NC(=O)CCNS(=O)(=O)c2cccc3nsnc23)ccc1Br	none (no result: CHX counter, Pf growth 96h, Pf growth 48h, NS1 function inh, Shiga inhibitor)
Cc1cc(Nc2ccccc2)nc2cc(O)ccc12	CHX counter 37, Pf growth 48h 0.33µM, Shiga inhibitor 114
N/C(=N\NC(=O)c1sccc1OCc1ccc(Cl)cc1Cl)c1ccccn1	Pf growth 96h inconclusive, Pf growth 48h 3.3µM
O=C(O)c1ccccc1C(=O)NCc1ccc(F)cc1	Pf growth 96h inconclusive
CCC(=O)N(CCC(c1ccco1)c1ccccc1OC)Cc1cccs1 (configuration not stated)	Pf growth 96h 10.4µM, Sm TGR block 17.8µM (no result: Pf growth 48h)
Cc1cc(NC(=O)c2ccc(F)cc2)ccc1-c1cc2ccccc2oc1=O	none (no result: CHX counter, Pf growth 96h, Pf growth 48h, NS1 function inh, Shiga inhibitor)
O=C(CSc1nccn1-c1ccc(F)cc1)Nc1ccc(OC(F)(F)F)cc1	none (no result: CHX counter, Pf growth 96h, Pf growth 48h, NS1 function inh, Shiga inhibitor)
O=C(COc1ccccc1)NC1=NCCS1	CHX counter 41, Shiga inhibitor 95 (no result: Pf growth 48h)
CCCCCC(=O)N(c1ccc(OCC)cc1)S(=O)(=O)c1ccc2c(c1)n(C)c(=O)n2C	none (no result: CHX counter, Pf growth 96h, Pf growth 48h, NS1 function inh, Shiga inhibitor)
CCCCc1nc2ccccc2c(=O)n1-c1ccccc1O	Pf growth 96h inconclusive, Pf growth 48h inconclusive
